According to PubChem BioAssay AID588432 (Broad Institute, 2011):
The source made the active and inactive calls.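 How the source made its calls: active means luciferase inhibitors whose fitted dose curve gives a half-maximal potency within ten times the top tested dose; inconclusive means flat curve with 30 to 70% inhibition, or a poor fit; inactive means the rest.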

Test: luciferase inhibitors in kinase-free ADP detection – biochemical, luminescence, cherry-pick, set 04, artefact control for Dyrk1A inhibitor project, dose response (AID 588432)
Conditions: ADP-Glo luminescence without kinase, luciferase artifact; series mostly up to 12 µM

outcome, inactive:
FC(F)(F)c1cc(Br)cc(Nc2nccc(-c3ccc4c(c3)OCO4)n2)c1, c1csc(CNc2ncnc3ccc(-c4ccc5c(c4)OCO5)cc23)n1, Cc1ccc(CNc2ncnc3ccc(-c4ccoc4C)cc23)o1, CCN(Cc1cccs1)c1ncnc2ccc(-c3ccc4c(c3)OCO4)cc12, FC(F)(F)c1cccc(Nc2nccc(-c3ccc4c(c3)OCO4)n2)c1, Clc1cc(Cl)cc(CNc2cc(-c3ccc4c(c3)OCO4)ncn2)c1, COc1cc(-c2ccc3ncnc(NCCc4cnc[nH]4)c3c2)cc(OC)c1OC, c1cncc(CNc2nccc(-c3ccc4c(c3)OCO4)n2)c1, COc1ccc(-c2ccnc(NCc3ccc(Cl)c(Cl)c3)n2)cc1OC, CCN1/C(=C/C(C)=O)Sc2ccc(OC)cc21, Cn1ccc2cc(-c3ccc4ncnc(NCc5ccc6c(c5)OCO6)c4c3)ccc21, Clc1ccc(CNc2ccnc(-c3ccc4[nH]ncc4c3)n2)cc1Cl, Cc1nc(CNc2ncnc3ccc(-c4ccoc4)cc23)cs1, CCCNc1ncnc2ccc(-c3ccc4c(c3)OCO4)cc12, c1csc(CNc2ncnc3ccc(-c4ccc5c(c4)OCO5)cc23)c1, COc1ccc(-c2nccc(NCc3ccc(C)cc3)n2)cc1, CCOC(=O)c1ccc(-c2ccc3ncnc(N(C)Cc4sccc4C)c3c2)o1, c1cncc(CNc2nccc(-c3ccc4cn[nH]c4c3)n2)c1, c1csc(CCNc2ncnc3ccc(-c4ccc5c(c4)OCO5)cc23)c1, Cc1ccsc1CN(C)c1ncnc2ccc(-c3ccc(CO)o3)cc12, c1cncc(CNc2ncncc2-c2ccc3c(c2)OCO3)c1, c1cncc(CNc2ccnc(-c3ccc4[nH]ncc4c3)n2)c1, Cc1csc(CNc2ncnc3ccc(-c4ccc5c(ccn5C)c4)cc23)c1, c1coc(CCNc2ncnc3ccc(-c4ccc5c(c4)OCO5)cc23)c1, Clc1ccc(CNc2cc(-c3ccc4c(c3)OCO4)ncn2)cc1Cl, Cc1noc(CN(C)c2ncnc3ccc(-c4ccc5c(c4)OCO5)cc23)n1, Clc1ccc(CNc2nccc(-c3ccc4cn[nH]c4c3)n2)cc1Cl, c1cncc(CNc2ccnc(-c3ccc4cn[nH]c4c3)n2)c1, c1nc(NCC2CCCO2)c2cc(-c3ccc4c(c3)OCO4)ccc2n1 (centres undefined), c1nc(NCC2CCCC2)c2cc(-c3ccc4c(c3)OCO4)ccc2n1, Clc1ccc(CNc2cc(-c3ccc4c(c3)OCO4)ncn2)cc1, Cc1csc(CN(C)c2ncnc3ccc(-c4ccc5c(c4)OCO5)cc23)n1, c1nc(NCC2CCCOC2)c2cc(-c3ccc4c(c3)OCO4)ccc2n1 (centres undefined), Clc1ccc(CNc2nccc(-c3ccc4c(c3)OCCO4)n2)cc1Cl
